Measurements from PubChem BioAssay AID1159580 (chemical genetic matrix, 2015).
Hit rate of the full screen: of about 5,500 compounds, about 2,000 (36%) were called active. Inconclusive results (about 18%) are left out. Cut-off read from the data, not from the text of the source: active = normalized growth mostly below about 0.91 (no sharp cut-off); inconclusive = no clear call, values can overlap the other calls; inactive = mostly above about 0.92. The list shows a part of the results.

Assay: chemical genetic growth profiling, strain panel (AID 1159580);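 note: tested at 20 µM; growth read once vehicle control cultures reached saturation at 30 °C; 1 = growth at the plate median or of vehicle wells; lower values mean less growth of the strain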
Details: S. cerevisiae deletion strains, growth OD

Measured: normalized growth

O=C1N(c2ccccc2)c2ccccc2C1(Cc1ccncc1)Cc1ccncc1
inactive: locus YAL040C, strain CLN3, stronger effect = lower value 1.01 | locus YCL061C, strain MRC1 (second series), stronger effect = lower value 1.01 | locus YDR150W, strain NUM1, stronger effect = lower value 1 | locus YDR363W, strain ESC2, stronger effect = lower value 1.03 | locus YER002W, strain NOP16, stronger effect = lower value 0.988 | locus YJR075W, strain HOC1, stronger effect = lower value 1.02 | locus YMR307W, strain GAS1, stronger effect = lower value 0.997 | locus YNL175C, strain NOP13, stronger effect = lower value 0.996 | locus YNL197C, strain WHI3, stronger effect = lower value 0.997 | locus YNL224C, strain SQS1, stronger effect = lower value 1 | locus YNL322C, strain KRE1, stronger effect = lower value 1.03 | locus YOR083W, strain WHI5 (second series), stronger effect = lower value 1.02 | locus YPL055C, strain LGE1, stronger effect = lower value 1.03 | locus YPL241C, strain CIN2, stronger effect = lower value 0.995

CC1(C)CC2C1CC[C@]1(C)CCC3C(C(=O)O)CC(=O)O[C@@]32C1 (some centres not stated)
inactive: locus YAL021C, strain ccr4, stronger effect = lower value 1.07 | locus YAL026C, strain drs2, stronger effect = lower value 1.07 | locus YAL030W, strain snc1, stronger effect = lower value 1.04 | locus YBL061C, strain skt5, stronger effect = lower value 1.03 | locus YBR009C, strain hhf1, stronger effect = lower value 1.03 | locus YBR023C, strain chs3, stronger effect = lower value 1.02 | locus YBR171W, strain sec66, stronger effect = lower value 1.07 | locus YBR231C, strain swc5, stronger effect = lower value 1.06 | locus YBR279W, strain paf1, stronger effect = lower value 1.01 | locus YCL011C, strain gbp2, stronger effect = lower value 1.03 | locus YCL016C, strain dcc1, stronger effect = lower value 1.06 | locus YCL061C, strain MRC1, stronger effect = lower value 1.03 | locus YCR088W, strain abp1, stronger effect = lower value 1.03 | locus YDL005C, strain med2, stronger effect = lower value 1.04 | locus YDL040C, strain nat1, stronger effect = lower value 1.05 | locus YDR001C, strain nth1, stronger effect = lower value 1.04 | locus YDR069C, strain doa4, stronger effect = lower value 1.06 | locus YDR137W, strain rgp1, stronger effect = lower value 1.04 | locus YDR159W, strain sac3, stronger effect = lower value 1.05 | locus YDR195W, strain ref2 1.06 | locus YDR297W, strain sur2, stronger effect = lower value 1.05 | locus YDR334W, strain swr1, stronger effect = lower value 1.09 | locus YDR392W, strain spt3, stronger effect = lower value 1.14 | locus YEL003W, strain gim4, stronger effect = lower value 1.02 | locus YEL037C, strain rad23, stronger effect = lower value 1.06 | locus YEL061C, strain CIN8 (second series), stronger effect = lower value 1.04 | locus YER015W, strain faa2, stronger effect = lower value 1.02 | locus YER016W, strain bim1, stronger effect = lower value 1.04 | locus YER111C, strain swi4, stronger effect = lower value 1.01 | locus YER155C, strain BEM2 (second series), stronger effect = lower value 1.04 | locus YFR010W, strain ubp6, stronger effect = lower value 1.09 | locus YGL167C, strain pmr1, stronger effect = lower value 1.05 | locus YGL173C, strain kem1, stronger effect = lower value 1.03 | locus YGL227W, strain vid30, stronger effect = lower value 1.02 | locus YGL240W, strain doc1, stronger effect = lower value 1.06 | locus YGL253W, strain hxk2, stronger effect = lower value 1.06 | locus YHR013C, strain ard1, stronger effect = lower value 1.05 | locus YHR027C, strain rpn1, stronger effect = lower value 1.03 | locus YHR030C, strain SLT2, stronger effect = lower value 1 | locus YHR079C, strain IRE1, stronger effect = lower value 1 | locus YHR142W, strain chs7, stronger effect = lower value 1.05 | locus YJL092W, strain hpr5, stronger effect = lower value 1.07 | locus YJL095W, strain BCK1 (second series), stronger effect = lower value 1.04 | locus YJL095W, strain BCK1, stronger effect = lower value 0.99 | locus YJL115W, strain asf1, stronger effect = lower value 1.06 | locus YJL129C, strain trk1, stronger effect = lower value 1.09 | locus YJL154C, strain vps35, stronger effect = lower value 1.05 | locus YJL164C, strain tpk1, stronger effect = lower value 1.02 | locus YJL166W, strain qcr8, stronger effect = lower value 1.05 | locus YJL187C, strain SWE1, stronger effect = lower value 1.03 | locus YJR066W, strain TOR1, stronger effect = lower value 0.942 | locus YKL160W, strain elf1, stronger effect = lower value 1.05 | locus YKR026C, strain gcn3, stronger effect = lower value 1.02 | locus YKR091W, strain srl3, stronger effect = lower value 1.04 | locus YLL001W, strain dnm1, stronger effect = lower value 1.07 | locus YLL026W, stronger effect = lower value 1.01 | locus YLL041C, strain sdh2, stronger effect = lower value 1.01 | locus YLR027C, strain aat2, stronger effect = lower value 1.04 | locus YLR113W, strain HOG1, stronger effect = lower value 0.98 | locus YLR221C, strain rsa3, stronger effect = lower value 1.02 | locus YLR262C, strain YPT6 (second series), stronger effect = lower value 1.07 | locus YLR320W, strain mms22, stronger effect = lower value 1.05 | locus YLR342W, strain FKS1, stronger effect = lower value 1.02 | locus YLR357W, strain rsc2, stronger effect = lower value 1.13 | locus YLR370C, strain arc18, stronger effect = lower value 1.03 | locus YLR384C, strain iki3, stronger effect = lower value 1.01 | locus YML120C, strain ndi1, stronger effect = lower value 1.04 | locus YMR058W, strain fet3, stronger effect = lower value 1.03 | locus YMR125W, strain sto1, stronger effect = lower value 1.06 | locus YMR129W, stronger effect = lower value 1.05 | locus YMR205C, strain PFK2, stronger effect = lower value 1.04 | locus YMR231W, strain pep5, stronger effect = lower value 1.03 | locus YNL071W, strain lat1, stronger effect = lower value 1.04 | locus YNL183C, strain NPR1, stronger effect = lower value 0.931 | locus YNL209W, strain ssb2, stronger effect = lower value 1.01 | locus YNL322C, strain KRE1 (second series), stronger effect = lower value 1.02 | locus YNR049C, strain mso1, stronger effect = lower value 1.05 | locus YOR001W, strain rrp6, stronger effect = lower value 1.06 | locus YOR083W, strain WHI5, stronger effect = lower value 1.08 | locus YOR106W, strain vam3, stronger effect = lower value 1.05 | locus YOR231W, strain MKK1, stronger effect = lower value 0.985 | locus YOR265W, strain rbl2, stronger effect = lower value 1.05 | locus YOR270C, strain vph1, stronger effect = lower value 1.14 | locus YPL051W, strain arl3, stronger effect = lower value 1.03 | locus YPL078C, strain atp4, stronger effect = lower value 1.07 | locus YPL106C, strain sse1, stronger effect = lower value 1.11 | locus YPL240C, strain hsp82, stronger effect = lower value 1.02 | locus YPL256C, strain CLN2, stronger effect = lower value 0.967
active: locus YDR335W, strain msn5, stronger effect = lower value 1.15 [resistant] | locus YLR258W, strain gsy2, stronger effect = lower value 1.1 [resistant] | locus YOR070C, strain gyp1, stronger effect = lower value 1.14 [resistant] | locus YOR080W, strain dia2, stronger effect = lower value 1.1 [resistant] | locus YOR290C, strain snf2, stronger effect = lower value 1.18 [resistant]
